From the supplement of paper PMC10849652
About 7,900 targets were measured; listed, in parts, are those with a hit and a random draw of the rest. About 0.6% of all pairs of compound and target were hits. A number with no mark means an inactive call.

Tests used:
Test in all cases: log2 fold change, soluble protein after heating vs DMSO (PISA); higher = thermal stabilisation; K562 cells, 10 uM, 30 min; active = over 0.2 and 3.5 SD of the protein, either way, in both replicates (recomputed)
[1] = compound: COC1=CC=C(C=C1)CN2C=CC3=C2C=C(C=C3)C(=O)NO
In short: (§1)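 K562 cells at 2×10^6 cells/mL were treated for 30 min with 10 μM compound, and aliquots were heated for 3 min over 48°C-58°C before pooling. Extraction used PBS with 0.5% NP-40 at 4°C, and soluble protein was the supernatant after 21,000xg for 90 min, measured by TMTpro 16plex LC-MS/MS with channel sums equalised. Thermal stability values, relative to control samples and from duplicates, are log2 fold changes.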

filanesib = compound: CON(C)C(=O)N1N=C(c2cc(F)ccc2F)S[C@@]1(CCCN)c1ccccc1 [filanesib]
In short: as §1

zotarolimus = compound: CO[C@H]1C[C@@H]2CC[C@@H](C)[C@@](O)(O2)C(=O)C(=O)N2CCCC[C@H]2C(=O)O[C@H]([C@H](C)C[C@@H]2CC[C@H](n3cnnn3)[C@H](OC)C2)CC(=O)[C@H](C)/C=C(\C)[C@@H](O)[C@@H](OC)C(=O)[C@H](C)C[C@H](C)/C=C/C=C/C=C/1C [zotarolimus]
In short: as §1

idasanutlin = compound: COc1cc(C(=O)O)ccc1NC(=O)[C@@H]1N[C@@H](CC(C)(C)C)[C@](C#N)(c2ccc(Cl)cc2F)[C@H]1c1cccc(Cl)c1F [idasanutlin]
In short: as §1

alisertib = compound: COc1cc(Nc2ncc3c(n2)-c2ccc(Cl)cc2C(c2c(F)cccc2OC)=NC3)ccc1C(=O)O [alisertib]
In short: as §1

[2] = compound: COc1cc2nc(-c3cc(F)ccc3O)nc(N[C@@H]3CNC[C@H]3C(C)(C)O)c2cc1OC
In short: as §1

gefitinib = compound: COc1cc2ncnc(Nc3ccc(F)c(Cl)c3)c2cc1OCCCN1CCOCC1 [gefitinib]
In short: as §1

[3] = compound: COc1cccc2cc(-c3nc([C@H]4CC[C@H](C(=O)O)CC4)n4ncnc(N)c34)[nH]c12
In short: as §1

lapatinib = compound: CS(=O)(=O)CCNCc1ccc(-c2ccc3ncnc(Nc4ccc(OCc5cccc(F)c5)c(Cl)c4)c3c2)o1 [lapatinib]
In short: as §1

pictilisib = compound: CS(=O)(=O)N1CCN(Cc2cc3nc(-c4cccc5[nH]ncc45)nc(N4CCOCC4)c3s2)CC1 [pictilisib]
In short: as §1

Sequence of UniProt O75607 (O75607 whole entry, looked up): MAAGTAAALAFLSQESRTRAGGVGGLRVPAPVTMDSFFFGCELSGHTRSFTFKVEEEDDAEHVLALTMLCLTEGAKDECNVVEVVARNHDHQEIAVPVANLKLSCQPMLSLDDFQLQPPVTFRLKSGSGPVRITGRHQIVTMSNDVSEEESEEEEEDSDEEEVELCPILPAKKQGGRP
Sequence of UniProt Q92692 (Q92692 whole entry, looked up): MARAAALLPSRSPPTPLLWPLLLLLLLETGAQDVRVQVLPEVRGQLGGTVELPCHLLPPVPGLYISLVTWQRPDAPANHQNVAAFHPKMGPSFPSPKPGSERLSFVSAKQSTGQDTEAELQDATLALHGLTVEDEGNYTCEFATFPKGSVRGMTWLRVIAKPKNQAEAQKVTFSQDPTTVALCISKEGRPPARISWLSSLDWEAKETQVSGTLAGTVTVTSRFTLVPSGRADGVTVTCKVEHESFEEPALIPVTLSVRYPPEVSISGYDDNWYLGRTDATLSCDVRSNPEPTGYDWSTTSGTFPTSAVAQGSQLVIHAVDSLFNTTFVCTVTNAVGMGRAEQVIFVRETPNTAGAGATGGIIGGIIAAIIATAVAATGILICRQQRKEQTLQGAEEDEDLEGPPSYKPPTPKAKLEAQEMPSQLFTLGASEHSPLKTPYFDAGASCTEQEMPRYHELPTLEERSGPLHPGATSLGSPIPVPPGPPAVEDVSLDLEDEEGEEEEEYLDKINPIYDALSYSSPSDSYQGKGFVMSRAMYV
Sequence of UniProt Q9BW27 (Q9BW27 whole entry, looked up): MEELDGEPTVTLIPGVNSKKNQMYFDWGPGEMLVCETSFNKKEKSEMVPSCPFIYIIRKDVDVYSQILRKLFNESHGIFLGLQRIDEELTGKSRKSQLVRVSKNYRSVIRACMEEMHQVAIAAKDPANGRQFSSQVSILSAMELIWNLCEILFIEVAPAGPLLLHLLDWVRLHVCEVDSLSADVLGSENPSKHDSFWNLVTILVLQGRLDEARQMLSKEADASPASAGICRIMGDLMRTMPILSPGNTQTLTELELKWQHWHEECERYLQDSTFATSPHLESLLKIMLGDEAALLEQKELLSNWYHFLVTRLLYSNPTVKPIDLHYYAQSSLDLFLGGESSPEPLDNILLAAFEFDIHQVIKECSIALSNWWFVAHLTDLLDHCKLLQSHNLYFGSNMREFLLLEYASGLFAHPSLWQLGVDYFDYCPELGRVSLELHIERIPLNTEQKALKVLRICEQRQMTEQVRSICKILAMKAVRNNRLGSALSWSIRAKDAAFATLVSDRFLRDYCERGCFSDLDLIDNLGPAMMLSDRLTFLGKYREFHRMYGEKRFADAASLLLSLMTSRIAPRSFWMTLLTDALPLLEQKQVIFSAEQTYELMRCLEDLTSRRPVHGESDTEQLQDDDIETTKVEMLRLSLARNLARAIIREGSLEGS
Sequence of UniProt P35749 (P35749 whole entry, looked up): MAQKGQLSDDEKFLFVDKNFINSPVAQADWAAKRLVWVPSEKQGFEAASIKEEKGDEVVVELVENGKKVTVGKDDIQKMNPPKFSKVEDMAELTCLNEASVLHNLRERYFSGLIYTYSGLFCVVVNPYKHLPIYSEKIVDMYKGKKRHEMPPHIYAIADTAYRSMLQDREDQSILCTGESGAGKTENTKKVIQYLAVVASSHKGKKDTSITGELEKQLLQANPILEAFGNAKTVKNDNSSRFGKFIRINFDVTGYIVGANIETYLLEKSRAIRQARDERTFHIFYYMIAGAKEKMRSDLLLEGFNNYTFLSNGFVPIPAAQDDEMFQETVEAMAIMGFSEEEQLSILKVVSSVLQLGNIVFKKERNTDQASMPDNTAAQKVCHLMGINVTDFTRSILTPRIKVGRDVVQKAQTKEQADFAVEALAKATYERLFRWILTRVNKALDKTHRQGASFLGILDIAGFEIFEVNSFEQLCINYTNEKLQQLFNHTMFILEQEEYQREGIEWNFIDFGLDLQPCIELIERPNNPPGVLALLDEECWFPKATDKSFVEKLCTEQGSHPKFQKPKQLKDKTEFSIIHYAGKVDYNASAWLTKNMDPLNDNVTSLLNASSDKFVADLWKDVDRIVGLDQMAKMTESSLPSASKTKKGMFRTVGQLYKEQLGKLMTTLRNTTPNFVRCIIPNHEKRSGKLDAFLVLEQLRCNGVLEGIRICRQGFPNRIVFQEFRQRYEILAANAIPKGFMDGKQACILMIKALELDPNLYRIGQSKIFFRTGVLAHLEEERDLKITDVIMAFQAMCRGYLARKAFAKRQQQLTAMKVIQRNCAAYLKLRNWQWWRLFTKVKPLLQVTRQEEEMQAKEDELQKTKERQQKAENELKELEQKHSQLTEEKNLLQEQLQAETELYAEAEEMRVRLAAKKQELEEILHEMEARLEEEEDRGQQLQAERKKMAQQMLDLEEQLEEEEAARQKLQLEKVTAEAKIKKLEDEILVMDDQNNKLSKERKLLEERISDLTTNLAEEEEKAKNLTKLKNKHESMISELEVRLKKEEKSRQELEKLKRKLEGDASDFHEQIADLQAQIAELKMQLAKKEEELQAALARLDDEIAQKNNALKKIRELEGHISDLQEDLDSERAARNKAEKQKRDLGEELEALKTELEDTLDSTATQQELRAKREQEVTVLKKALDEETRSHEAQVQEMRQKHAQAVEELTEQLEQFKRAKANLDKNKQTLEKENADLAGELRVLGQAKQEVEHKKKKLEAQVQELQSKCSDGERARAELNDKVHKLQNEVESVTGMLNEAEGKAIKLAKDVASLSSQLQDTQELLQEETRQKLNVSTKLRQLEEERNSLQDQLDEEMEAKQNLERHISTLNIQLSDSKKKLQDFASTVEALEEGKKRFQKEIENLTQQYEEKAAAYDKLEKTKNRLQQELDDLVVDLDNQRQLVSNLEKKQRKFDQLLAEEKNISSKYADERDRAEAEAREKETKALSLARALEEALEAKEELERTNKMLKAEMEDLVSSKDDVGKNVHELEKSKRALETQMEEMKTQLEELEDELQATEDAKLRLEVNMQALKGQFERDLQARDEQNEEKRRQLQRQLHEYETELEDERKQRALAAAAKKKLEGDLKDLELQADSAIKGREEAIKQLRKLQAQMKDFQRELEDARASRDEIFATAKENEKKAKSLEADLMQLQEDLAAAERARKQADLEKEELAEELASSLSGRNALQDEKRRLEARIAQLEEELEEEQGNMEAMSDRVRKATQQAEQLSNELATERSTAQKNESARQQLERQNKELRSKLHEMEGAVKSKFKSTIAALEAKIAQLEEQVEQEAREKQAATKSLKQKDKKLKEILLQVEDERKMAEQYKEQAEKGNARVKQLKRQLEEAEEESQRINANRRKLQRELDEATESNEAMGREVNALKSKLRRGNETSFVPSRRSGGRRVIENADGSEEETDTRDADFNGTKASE
Sequence of UniProt Q16621 (Q16621 whole entry, looked up): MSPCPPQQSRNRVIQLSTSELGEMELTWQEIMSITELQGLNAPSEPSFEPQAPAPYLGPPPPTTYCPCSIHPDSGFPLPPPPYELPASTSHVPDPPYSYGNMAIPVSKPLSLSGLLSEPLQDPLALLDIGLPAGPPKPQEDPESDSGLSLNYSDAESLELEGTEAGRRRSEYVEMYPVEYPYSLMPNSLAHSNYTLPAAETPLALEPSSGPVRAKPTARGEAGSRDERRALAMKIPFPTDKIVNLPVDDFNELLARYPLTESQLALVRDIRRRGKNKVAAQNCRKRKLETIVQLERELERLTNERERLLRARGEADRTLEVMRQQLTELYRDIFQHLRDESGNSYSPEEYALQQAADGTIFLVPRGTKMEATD
Sequence of UniProt O43809 (O43809 whole entry, looked up): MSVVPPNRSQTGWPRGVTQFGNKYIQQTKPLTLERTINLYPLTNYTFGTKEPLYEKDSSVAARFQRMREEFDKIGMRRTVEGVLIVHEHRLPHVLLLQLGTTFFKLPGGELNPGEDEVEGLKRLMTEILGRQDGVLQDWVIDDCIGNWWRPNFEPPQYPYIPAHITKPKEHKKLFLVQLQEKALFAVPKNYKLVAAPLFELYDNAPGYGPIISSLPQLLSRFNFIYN
Sequence of UniProt Q9BSU3 (Q9BSU3 whole entry, looked up): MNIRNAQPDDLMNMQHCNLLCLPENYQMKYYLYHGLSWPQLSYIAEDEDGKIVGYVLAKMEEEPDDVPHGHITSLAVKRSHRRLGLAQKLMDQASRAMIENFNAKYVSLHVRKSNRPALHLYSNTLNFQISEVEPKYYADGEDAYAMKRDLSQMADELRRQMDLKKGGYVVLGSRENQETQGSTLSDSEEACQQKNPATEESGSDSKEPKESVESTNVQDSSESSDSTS
Sequence of UniProt O00566 (O00566 whole entry, looked up): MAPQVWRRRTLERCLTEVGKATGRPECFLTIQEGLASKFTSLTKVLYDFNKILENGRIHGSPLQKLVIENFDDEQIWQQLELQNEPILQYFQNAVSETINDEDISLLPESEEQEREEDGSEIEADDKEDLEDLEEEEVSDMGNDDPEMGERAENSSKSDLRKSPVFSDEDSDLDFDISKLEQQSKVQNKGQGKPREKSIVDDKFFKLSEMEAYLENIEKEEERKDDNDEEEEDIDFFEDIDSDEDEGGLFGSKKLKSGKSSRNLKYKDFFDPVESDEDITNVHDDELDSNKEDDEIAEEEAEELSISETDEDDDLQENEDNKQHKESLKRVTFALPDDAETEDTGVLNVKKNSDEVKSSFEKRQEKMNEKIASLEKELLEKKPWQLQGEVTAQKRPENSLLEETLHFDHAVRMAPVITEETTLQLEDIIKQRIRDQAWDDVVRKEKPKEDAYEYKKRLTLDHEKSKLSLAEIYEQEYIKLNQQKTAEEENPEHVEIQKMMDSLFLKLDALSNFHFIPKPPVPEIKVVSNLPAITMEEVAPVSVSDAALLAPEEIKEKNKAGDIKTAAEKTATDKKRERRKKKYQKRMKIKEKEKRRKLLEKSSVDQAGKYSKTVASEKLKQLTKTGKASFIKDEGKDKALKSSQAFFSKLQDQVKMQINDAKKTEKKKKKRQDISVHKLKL
Sequence of UniProt Q9NRP0 (Q9NRP0 whole entry, looked up): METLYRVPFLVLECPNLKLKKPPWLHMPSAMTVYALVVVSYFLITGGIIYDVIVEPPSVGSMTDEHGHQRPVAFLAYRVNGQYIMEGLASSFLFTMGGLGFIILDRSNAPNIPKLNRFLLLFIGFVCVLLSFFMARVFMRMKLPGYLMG

Row | Target | log2 fold change [1] | log2 fold change (filanesib) | log2 fold change (zotarolimus) | log2 fold change (idasanutlin) | log2 fold change (alisertib) | log2 fold change [2] | log2 fold change (gefitinib) | log2 fold change [3] | log2 fold change (lapatinib) | log2 fold change (pictilisib)
1 | NDUFB7 (UniProt P17568) | -0.011 | -0.023 | -0.03 | -0.025 | -0.051 | -0.077 | 0 | 0.002 | -0.013 | -0.066
2 | NCK1 (UniProt P16333) | 0.049 | -0.054 | 0.13 | -0.001 | -0.127 | -0.165 | 0.002 | -0.024 | -0.066 | 
3 | MRPS10 (UniProt P82664) | -0.041 | 0.045 | 0.08 | -0.088 | -0.014 | -0.017 | -0.042 | 0.012 | 0.069 | -0.112
4 | NA isoform 3 (UniProt Q4G0T1) | -0.007 | 0.049 | 0.044 | 0.052 | -0.09 | 0.039 | 0.016 | 0.106 | 0.112 | 
5 | NAA11 (UniProt Q9BSU3) | 0.077 | -0.026 | -0.022 | 0.037 | -0.066 | 0.13 | 0.037 | 0.116 | -0.085 | 
6 | MLST8 (UniProt Q9BVC4) | 0.1 | -0.206 | -0.12 | -0.154 | 0.019 | 0.055 | -0.041 | -0.081 | -0.039 | 
7 | MYSM1 (UniProt Q5VVJ2) | -0.063 | -0.007 |  |  |  |  |  |  |  | 
8 | NA, A0A096LPI6 | 0.008 | -0.044 | 0.019 | -0.014 | -0.034 | -0.123 | 0.018 | 0.074 | 0.029 | -0.02
9 | NAP1L1 (UniProt P55209) | -0.001 | 0.08 | 0.078 | 0.053 | -0.043 | 0.078 | -0.002 | -0.041 | -0.005 | 0.107
10 | OTUD6B (UniProt Q8N6M0) | 0.016 | -0.025 | 0.1 | -0.012 | 0.005 | 0.005 | -0.017 | -0.013 | -0.028 | 0.017
11 | MPHOSPH10 (UniProt O00566) | -0.139 | 0.561 (active) | 0.053 | 0.271 | -0.061 | -0.166 | 0.026 | -0.031 | 0.174 | -0.105
12 | MRPS5 (UniProt P82675) | -0.06 | 0.078 | 0.091 | -0.37 (active) | 0.021 | 0.015 | -0.026 | 0.02 | 0.054 | -0.026
13 | OSTM1 (UniProt Q86WC4) | -0.012 | -0.122 | 0.007 | 0.002 | -0.015 | -0.09 | -0.066 | 0.002 | 0.056 | 0.055
14 | NUP160 (UniProt Q12769) | -0.043 | -0.003 | 0.017 | 0.004 | -0.076 | -0.068 | 0.033 | 0.037 | 0.057 | -0.021
15 | MYH11 isoform 2 (UniProt P35749) | 0.027 | -0.002 | 0.022 | -0.045 | 0.033 | 0.067 | 0.025 | -0.033 | 0.018 | -0.035
16 | NARS2 (UniProt Q96I59) | -0.213 | -0.196 | 0.027 | -0.072 | -0.046 | 0.007 | -0.039 | 0.09 | -0.031 | -0.037

Row | Target | log2 fold change [1] | log2 fold change (filanesib) | log2 fold change (zotarolimus) | log2 fold change (idasanutlin) | log2 fold change (alisertib) | log2 fold change [2] | log2 fold change (gefitinib) | log2 fold change [3] | log2 fold change (lapatinib) | log2 fold change (pictilisib)
17 | NPM3 (UniProt O75607) | 0.123 | 0.116 | 0.104 | 0.258 | -0.205 | 0.006 | -0.011 | -0.069 | -0.003 | -0.025
18 | ORC3 isoform 2 (UniProt Q9UBD5) | 0.071 | 0.043 | 0.064 | 0.265 | -0.058 | -0.002 | 0.006 | -0.068 | 0.031 | 0.027
19 | NEU1 (UniProt Q99519) | 0.153 | -0.107 | 0.001 | 0.015 | -0.123 | -0.05 | -0.091 | -0.073 | -0.015 | -0.113
20 | NEDD4L (UniProt Q96PU5) | -0.027 | 0.095 | 0.032 | -0.018 | -0.114 | 0.086 | -0.031 | 0.027 | -0.025 | -0.035
21 | NECTIN2 (UniProt Q92692) | -0.028 | 0.027 | -0.042 | -0.003 | -0.084 | 0.011 | 0.06 | 0.014 | -0.01 | 0.021
22 | NISCH (UniProt Q9Y2I1) | -0.008 | -0.029 | -0.022 | -0.015 | 0.023 | -0.119 | -0.014 | 0.106 | 0.041 | -0.061
23 | NACC1 (UniProt Q96RE7) | 0.009 | -0.116 | 0.103 | 0.02 | 0.016 | -0.198 | 0.021 | 0.024 | -0.031 | -0.034
24 | OSTC (UniProt Q9NRP0) | -0.05 | -0.171 | -0.105 | -0.041 | -0.101 | -0.184 | 0.018 | 0.026 | -0.041 | 0.162
25 | MXRA7 (UniProt P84157) | -0.248 | 0.135 | 0.023 | -0.066 | -0.017 | -0.007 | 0.058 | 0.067 | 0 | -0.053
26 | MRPS27 isoform 2 (UniProt Q92552) | 0.062 | 0.029 | 0.068 | -0.124 | -0.05 | -0.024 | 0.016 | -0.014 | 0.036 | -0.038
27 | NFYC (UniProt Q13952) | -0.026 | -0.023 | 0.004 | -0.065 | -0.036 | 0.017 | -0.018 | 0.127 | 0.033 | 0.092
28 | MRPS17 (UniProt Q9Y2R5) | -0.089 | 0.038 | 0.047 | -0.254 | -0.043 | -0.025 | 0.039 | -0.016 | 0.113 | 0.035
29 | NUDT21 (UniProt O43809) | -0.003 | 0.027 | 0.013 | 0.006 | -0.077 | 0.102 | -0.019 | 0.031 | -0.019 | 0.017
30 | NFE2 (UniProt Q16621) | 0.135 | 0 | 0.146 | 0.023 | -0.056 | -0.032 | -0.008 | 0.014 | 0.007 | 0.05
31 | NUP85 (UniProt Q9BW27) | 0.01 | -0.009 | -0.022 | 0.016 | -0.061 | -0.038 | 0.025 | 0.043 | -0.042 | 0.049
